Laboratory results published in PubChem BioAssay.
For some assays here: Measured potencies and affinities stand elsewhere. The source made the active and inactive calls. Unless noted, the rule behind the calls is not given here.

Legend:
[1] = antimalarial activity against Dd2 strain (AID 2302;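 active = growth inhibition above 50% at the single 2 µM test dose, taken to imply half-maximal potency below 2 µM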;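 note: 0% = DMSO untreated growth and 100% = chloroquine plus artemisinin killed control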); conditions: P. falciparum Dd2 in RBCs, LDH growth readout, 72 h; at 2 µM; stronger effect = higher value
[2] = human hepatoma cell viability loss – ATP luminescence, cytotoxicity control for P. falciparum antimalarial project, primary screen (AID 2303;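 active = inhibition above 50%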;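 note: 0% = DMSO wells and 100% = digitonin-killed cells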); conditions: HepG2 viability, 24-48 h, at 10 µM, stronger effect = higher value
[3] = target: L-lactate dehydrogenase (Plasmodium falciparum (isolate CDC / Honduras)) (UniProt Q27743); experiment: PfLDH activity inhibition – cell lysate, 3D7 strain, counter-screen for P. falciparum growth inhibition project (AID 2304);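 note: 0% = vehicle and 100% = reference inhibitor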; conditions: P. falciparum 3D7 crude extract, LDH APAD/NBT absorbance; at 2 µM; stronger effect = higher value
Sequence of L-lactate dehydrogenase (Plasmodium falciparum (isolate CDC / Honduras)) (Q27743 whole entry, looked up): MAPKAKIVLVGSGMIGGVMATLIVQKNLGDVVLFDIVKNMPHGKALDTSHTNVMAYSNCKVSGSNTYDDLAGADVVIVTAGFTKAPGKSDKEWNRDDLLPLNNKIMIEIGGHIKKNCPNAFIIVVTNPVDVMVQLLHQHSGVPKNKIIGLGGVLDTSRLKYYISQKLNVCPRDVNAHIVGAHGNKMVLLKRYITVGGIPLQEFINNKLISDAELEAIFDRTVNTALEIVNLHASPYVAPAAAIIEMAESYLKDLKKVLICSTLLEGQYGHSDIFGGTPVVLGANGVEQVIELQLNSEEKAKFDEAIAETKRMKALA

[4] = inhibition of 3D7 malaria parasite growth – strain 3D7 (AID 2306);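 note: 0% = DMSO wells and 100% = chloroquine plus artemisinin control wells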; conditions: P. falciparum 3D7 erythrocytic growth, LDH absorbance, 72 h; at 2 µM; stronger effect = higher value
[5] = target: Calcium-dependent protein kinase 1 (Plasmodium falciparum (isolate 3D7)) (UniProt P62344); experiment: PfCDPK1 kinase inhibitors, biochemical, TCAMS library (AID 1159585; cut-off not given, nearly all actives have IC50 up to about 0.98 µM;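 note: inhibitors leave more ATP so luminescence rises with inhibition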); conditions: recombinant PfCDPK1, Kinase-Glo ATP depletion luminescence
Sequence of Calcium-dependent protein kinase 1 (Plasmodium falciparum (isolate 3D7)) (P62344 whole entry, looked up): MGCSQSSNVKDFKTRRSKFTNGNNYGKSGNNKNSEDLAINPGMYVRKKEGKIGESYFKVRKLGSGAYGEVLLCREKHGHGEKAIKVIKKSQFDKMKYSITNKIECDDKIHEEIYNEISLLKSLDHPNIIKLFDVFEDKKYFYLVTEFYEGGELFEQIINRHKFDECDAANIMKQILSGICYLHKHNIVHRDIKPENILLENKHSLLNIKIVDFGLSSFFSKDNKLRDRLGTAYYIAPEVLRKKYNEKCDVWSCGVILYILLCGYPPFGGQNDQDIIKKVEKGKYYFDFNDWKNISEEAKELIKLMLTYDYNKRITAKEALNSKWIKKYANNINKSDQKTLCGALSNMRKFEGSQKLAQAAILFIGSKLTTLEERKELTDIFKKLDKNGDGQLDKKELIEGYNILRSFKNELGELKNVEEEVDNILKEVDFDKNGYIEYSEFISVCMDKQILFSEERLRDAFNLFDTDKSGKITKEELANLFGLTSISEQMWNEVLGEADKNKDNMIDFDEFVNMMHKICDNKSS

[6] = target: Plasmodium falciparum protein kinase 6 (PK6, PF3D7_1337100) (UniProt Q8IDW1); experiment: PfPK6 kinase inhibitors, biochemical, TCAMS library (AID 1159586); conditions: recombinant PfPK6, Kinase-Glo ATP depletion luminescence
Sequence of Plasmodium falciparum protein kinase 6 (PK6, PF3D7_1337100) (Q8IDW1 1-305): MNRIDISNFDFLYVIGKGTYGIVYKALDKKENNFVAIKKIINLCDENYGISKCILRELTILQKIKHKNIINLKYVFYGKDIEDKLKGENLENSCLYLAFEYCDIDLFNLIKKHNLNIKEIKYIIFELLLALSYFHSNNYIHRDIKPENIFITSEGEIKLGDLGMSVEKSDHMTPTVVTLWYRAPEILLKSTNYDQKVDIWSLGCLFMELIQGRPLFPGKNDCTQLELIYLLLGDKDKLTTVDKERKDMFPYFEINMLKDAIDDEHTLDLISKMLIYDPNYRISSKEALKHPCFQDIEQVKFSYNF

[7] = target: Protein kinase 7 (PK7), Plasmodium falciparum 3D7 (PF3D7_0213400) (UniProt Q7YTF7); experiment: inhibition of Plasmodium PK7 catalytic activity – biochemical, TCAMS antimalarial set, Kinase-Glo luminescence (AID 1159587); conditions: recombinant PfPK7, Kinase-Glo ATP depletion luminescence
Sequence of Protein kinase 7 (PK7), Plasmodium falciparum 3D7 (PF3D7_0213400) (Q7YTF7 1-343): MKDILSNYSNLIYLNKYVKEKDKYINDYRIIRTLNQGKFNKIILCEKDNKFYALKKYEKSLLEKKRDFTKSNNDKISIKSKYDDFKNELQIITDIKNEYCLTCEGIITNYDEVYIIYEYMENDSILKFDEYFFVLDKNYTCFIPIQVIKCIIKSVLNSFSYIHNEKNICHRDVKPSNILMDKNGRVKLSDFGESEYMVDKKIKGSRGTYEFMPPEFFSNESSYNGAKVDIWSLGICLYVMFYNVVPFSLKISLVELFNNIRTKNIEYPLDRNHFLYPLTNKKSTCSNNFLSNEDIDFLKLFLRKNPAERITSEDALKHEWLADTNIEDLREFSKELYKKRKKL

[8] = target: Calcium-dependent protein kinase 4 (Plasmodium falciparum (isolate 3D7)) (UniProt Q8IBS5); experiment: PfCDPK4 kinase inhibitors, biochemical, TCAMS library (AID 1159588; cut-off not given, nearly all actives have IC50 up to about 0.91 µM); conditions: recombinant PfCDPK4, Kinase-Glo ATP depletion luminescence
Sequence of Calcium-dependent protein kinase 4 (Plasmodium falciparum (isolate 3D7)) (Q8IBS5 whole entry, looked up): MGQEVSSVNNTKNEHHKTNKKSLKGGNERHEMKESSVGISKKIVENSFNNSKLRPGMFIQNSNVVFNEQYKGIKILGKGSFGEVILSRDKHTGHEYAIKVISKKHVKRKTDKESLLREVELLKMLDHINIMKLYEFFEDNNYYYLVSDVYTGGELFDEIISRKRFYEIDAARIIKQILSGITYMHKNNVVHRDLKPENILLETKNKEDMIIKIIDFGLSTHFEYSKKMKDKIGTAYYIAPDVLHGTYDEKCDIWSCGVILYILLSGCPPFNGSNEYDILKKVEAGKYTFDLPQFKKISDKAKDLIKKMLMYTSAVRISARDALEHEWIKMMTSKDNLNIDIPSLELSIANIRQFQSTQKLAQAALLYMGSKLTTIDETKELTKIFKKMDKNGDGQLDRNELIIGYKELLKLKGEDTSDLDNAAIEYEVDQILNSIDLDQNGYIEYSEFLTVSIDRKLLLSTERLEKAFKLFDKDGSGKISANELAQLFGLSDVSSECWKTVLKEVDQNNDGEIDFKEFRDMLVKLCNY

CC(=O)Nc1ncc(C(=O)Nc2cccc(-c3ccc(-c4nc5ccc(C(F)(F)F)cc5[nH]4)s3)c2)s1
inactive: inhibition [3] 5% | outcome [5] | outcome [6] | outcome [7] | outcome [8]
active: growth inhibition [1] 99% | inhibition [2] 90% | growth inhibition [4] 101%

NC1=NC(CCc2ccccc2)N(c2ccc(Cl)cc2)C(N)=N1 (stereo not given)
inactive: growth inhibition [1] 20% | inhibition [2] 2% | inhibition [3] -5% | outcome [5] | outcome [6] | outcome [7] | outcome [8]
active: growth inhibition [4] 94%

COc1cc(Cc2cnc(NCCN3CCNCC3)nc2N)ccc1OCc1ccc(C(F)(F)F)cc1
active: growth inhibition [4] 98%
inactive: growth inhibition [1] 4% | inhibition [2] 12% | inhibition [3] 4% | outcome [5] | outcome [6] | outcome [7] | outcome [8]

O=C(NCC1CCC(CNCCCc2ccccc2)CC1)Nc1ccc(Cl)c(Cl)c1 (stereo not given)
active: growth inhibition [4] 99%
inactive: growth inhibition [1] 2% | inhibition [2] 26% | inhibition [3] -6% | outcome [5] | outcome [6] | outcome [7] | outcome [8]

O=C(/C=C/c1ccc(Cl)c(Cl)c1)NCCCCCN1CCCC(CNC(=O)Nc2ccc(C(F)(F)F)cc2)C1 (stereo not given)
inactive: growth inhibition [1] 7% | inhibition [2] 27% | inhibition [3] -9% | outcome [5] | outcome [6] | outcome [7] | outcome [8]
active: growth inhibition [4] 100%

Cn1nccc1C(=O)NCCNCc1cccc(-c2csc(-c3nc4ccccc4[nH]3)c2)c1
inactive: growth inhibition [1] 2% | inhibition [2] 30% | inhibition [3] 0% | outcome [5] | outcome [6] | outcome [7] | outcome [8]
active: growth inhibition [4] 101%

NCCCNc1ccc(-c2ccc(NC(=O)Nc3cc(C(F)(F)F)ccc3F)cc2)cn1
inactive: inhibition [2] -3% | inhibition [3] 3% | outcome [5] | outcome [6] | outcome [7] | outcome [8]
active: growth inhibition [1] 66% | growth inhibition [4] 100%

COc1ccc(CCn2c(=N)c(C(=O)NCc3ccc(C)cc3)cc3c(=O)n4ccccc4nc32)cc1
inactive: growth inhibition [1] 16% | inhibition [2] 13% | inhibition [3] -3% | outcome [5] | outcome [6] | outcome [7] | outcome [8]
active: growth inhibition [4] 97%

O=C(Nc1ccc(C(F)(F)F)cc1)c1ccc(S(=O)(=O)NC2CCN(Cc3ccccc3)C2)cc1 (stereo not given)
active: growth inhibition [4] 101%
inactive: growth inhibition [1] 5% | inhibition [2] 42% | inhibition [3] 5% | outcome [5] | outcome [6] | outcome [7] | outcome [8]

C[C@H](Cc1ccc(OCCCCCCOc2ccc(C[C@@H](C)N[C@H](C)c3ccccc3)cc2)cc1)NC[C@H](O)c1cccc(Cl)c1
inactive: inhibition [3] -4% | outcome [5] | outcome [6] | outcome [7] | outcome [8]
active: growth inhibition [1] 98% | inhibition [2] 99% | growth inhibition [4] 99%

CC1(C)N=C(N)N=C(N)N1OCCc1cccc2ccccc12
inactive: inhibition [3] -2% | outcome [5] | outcome [6] | outcome [7] | outcome [8]
active: growth inhibition [1] 97% | inhibition [2] 57% | growth inhibition [4] 95%

CCOC(=O)c1ccc(NC(=O)N(Cc2ccc(-c3ccc(CN4CCNCC4)cc3)cc2)C2CCN(Cc3ccccc3)CC2)cc1
inactive: inhibition [2] 14% | inhibition [3] 3% | outcome [5] | outcome [6] | outcome [7] | outcome [8]
active: growth inhibition [1] 93% | growth inhibition [4] 102%

COc1ccc(C(=O)Cn2nc(-c3ccc(Cl)cc3)ccc2=O)c(OC)c1
active: growth inhibition [1] 70% | growth inhibition [4] 93%
inactive: inhibition [2] -12% | inhibition [3] 4% | outcome [5] | outcome [6] | outcome [7] | outcome [8]

Cc1ccccc1C(=O)NC(NC(=S)Nc1ccc([N+](=O)[O-])cc1)C(Cl)(Cl)Cl (stereo not given)
inactive: growth inhibition [1] 39% | inhibition [2] -7% | inhibition [3] 0% | outcome [5] | outcome [6] | outcome [7] | outcome [8]
active: growth inhibition [4] 101%

COc1ccc(NC(=O)[C@H](Cc2ccccc2)Nc2cc(C)nc(Nc3ccccc3)n2)cc1
inactive: inhibition [2] 0% | inhibition [3] 2% | outcome [5] | outcome [6] | outcome [7] | outcome [8]
active: growth inhibition [1] 92% | growth inhibition [4] 101%

CCCNCc1ccc(-c2ccc(CN(CCOC)C(=O)c3cccc(C#N)c3)cc2)nc1
inactive: growth inhibition [1] 14% | inhibition [2] -2% | inhibition [3] -2% | outcome [5] | outcome [6] | outcome [7] | outcome [8]
active: growth inhibition [4] 84%

Brc1ccccc1CNc1ccnc(NCCn2ccnc2)n1
inactive: growth inhibition [1] 33% | inhibition [3] 4% | outcome [5] | outcome [6] | outcome [7] | outcome [8]
active: inhibition [2] 72% | growth inhibition [4] 99%

CC(C)(C)c1ccc(-c2cc(C(=O)N[C@@H](CO)C(=O)O)on2)cc1 (tested in a mixture with another compound)
inactive: growth inhibition [1] -2% | inhibition [2] 1% | inhibition [3] -1% | outcome [5] | outcome [6] | outcome [7] | outcome [8]
active: growth inhibition [4] 87%

COc1ccc(Br)cc1C1Nc2ccc3ccccc3c2C2=C1C(=O)CC(c1ccccc1)C2 (stereo not given)
inactive: inhibition [2] 25% | inhibition [3] 4% | outcome [5] | outcome [6] | outcome [7] | outcome [8]
active: growth inhibition [1] 96% | growth inhibition [4] 101%

O=C(/C=C/c1ccc(Cl)c(Cl)c1)NCCC(CN1CCC(c2c[nH]c3ccccc23)CC1)c1ccccc1 (stereo not given)
inactive: growth inhibition [1] 42% | inhibition [3] -6% | outcome [5] | outcome [6] | outcome [7] | outcome [8]
active: inhibition [2] 84% | growth inhibition [4] 100%

CCCCCCN1CCC(NCc2cccc3ccccc23)CC1
active: growth inhibition [4] 95%
inactive: growth inhibition [1] 12% | inhibition [2] 21% | inhibition [3] 0% | outcome [5] | outcome [6] | outcome [7] | outcome [8]

CCCC(C)NC(=O)[C@H]1CNCCN1C(=O)CCCc1ccccc1 (stereo not given in full)
inactive: inhibition [2] 47% | inhibition [3] 4% | outcome [5] | outcome [6] | outcome [7] | outcome [8]
active: growth inhibition [1] 98% | growth inhibition [4] 96%

Cc1ccc(-n2c(Cc3cccc4ccccc34)nnc2SCCC#N)c(C)c1
active: growth inhibition [1] 98% | growth inhibition [4] 95%
inactive: inhibition [2] 0% | inhibition [3] -7% | outcome [5] | outcome [6] | outcome [7] | outcome [8]

Cc1ccc(O)cc1Nc1ccnc2ccc(-c3csc(CNCCN4CCOCC4)n3)cc12
inactive: inhibition [2] -24% | inhibition [3] -2% | outcome [5] | outcome [6] | outcome [7] | outcome [8]
active: growth inhibition [1] 97% | growth inhibition [4] 101%

O=C(Nc1n[nH]c2nc(-c3ccco3)c(Br)cc12)c1ccc(CN2CCCC2)cc1
active: growth inhibition [1] 53% | growth inhibition [4] 101%
inactive: inhibition [2] 1% | inhibition [3] 2% | outcome [5] | outcome [6] | outcome [7] | outcome [8]

Cc1cc(NC(=O)NCCN2CCC(NC(=O)c3ccc(F)cc3)CC2)c2ccccc2n1
inactive: inhibition [2] -6% | inhibition [3] -2% | outcome [5] | outcome [6] | outcome [7] | outcome [8]
active: growth inhibition [1] 76% | growth inhibition [4] 99%

CN1CCCc2cc(NC(=O)C=Cc3ccc(-c4ccc(F)cc4F)o3)ccc2C1
active: growth inhibition [4] 90%
inactive: growth inhibition [1] 27% | inhibition [2] 5% | inhibition [3] 4% | outcome [5] | outcome [6] | outcome [7] | outcome [8]

CC(C)(C)C1CC(=O)C[C@@H]2C(=O)N(c3ccc(Br)cc3)C(=O)[C@H]12 (stereo not given in full)
inactive: growth inhibition [1] 7% | inhibition [2] -2% | inhibition [3] 1% | outcome [5] | outcome [6] | outcome [7] | outcome [8]
active: growth inhibition [4] 94%

Clc1cc(Nc2ccnc3ccc(Br)cc23)ccc1Oc1ccc(Cl)c2ccccc12
active: growth inhibition [1] 86% | growth inhibition [4] 99%
inactive: inhibition [2] 6% | inhibition [3] 3% | outcome [5] | outcome [6] | outcome [7] | outcome [8]

Cc1cc(-c2ccc3c(c2)CCN(CCC2CCC(NC(=O)/C=C/c4ccc(F)cc4)CC2)CC3)on1 (stereo not given)
active: growth inhibition [4] 98%
inactive: growth inhibition [1] 47% | inhibition [2] 29% | inhibition [3] -4% | outcome [5] | outcome [6] | outcome [7] | outcome [8]

CN1CCN(Cc2ccc(-c3ccc4ncnc(Nc5ccc(OCc6ccccc6)cc5)c4c3)o2)CC1
active: growth inhibition [1] 90% | growth inhibition [4] 97%
inactive: inhibition [2] 9% | inhibition [3] 2% | outcome [5] | outcome [6] | outcome [7] | outcome [8]

COCCN1CCC(NCC(C)(C)c2nc(-c3ccc(Cl)c(O)c3)c(-c3ccncc3)[nH]2)CC1
active: growth inhibition [4] 102%
inactive: growth inhibition [1] 47% | inhibition [2] -8% | inhibition [3] -2% | outcome [5] | outcome [6] | outcome [7] | outcome [8]

COc1cc(Br)c(NC(=O)Nc2ccc(C(F)(F)F)c(O[C@@H]3CCN(C)C3)c2)cc1OC
inactive: growth inhibition [1] 27% | inhibition [2] 10% | inhibition [3] -1% | outcome [5] | outcome [6] | outcome [7] | outcome [8]
active: growth inhibition [4] 97%

C=CCc1cc(Br)ccc1OCCCON1C(N)=NC(N)=NC1(C)C
active: growth inhibition [1] 97% | inhibition [2] 61% | growth inhibition [4] 95%
inactive: inhibition [3] 2% | outcome [5] | outcome [6] | outcome [7] | outcome [8]

CCCCCc1cc(OC(=O)CCCN(CC)CC)c2c(c1)OC(C)(C)C=C2C1=CCN(Cc2ccc3ccccc3c2)CC1
active: growth inhibition [1] 92% | inhibition [2] 94% | growth inhibition [4] 100%
inactive: inhibition [3] -2% | outcome [5] | outcome [6] | outcome [7] | outcome [8]

O=C(NC1CCN(Cc2ccccc2)CC1)c1cccc(Nc2nc(-c3ccccc3)cs2)c1
inactive: growth inhibition [1] 3% | inhibition [3] 3% | outcome [5] | outcome [6] | outcome [7] | outcome [8]
active: inhibition [2] 70% | growth inhibition [4] 84%

COc1ccc2nccc(N3CCC(CCNCc4ccc5c(n4)NC(=O)CO5)CC3)c2c1
active: growth inhibition [1] 50% | growth inhibition [4] 101%
inactive: inhibition [2] 22% | inhibition [3] -1% | outcome [5] | outcome [6] | outcome [7] | outcome [8]

FC(F)(F)c1cccc(CNC2CCN(CC3CCCCC3)CC2)c1
active: growth inhibition [4] 101%
inactive: growth inhibition [1] 12% | inhibition [2] 0% | inhibition [3] 0% | outcome [5] | outcome [6] | outcome [7] | outcome [8]

COc1ccc(C=NNc2cc(C)nc3ccccc23)c2ccccc12
active: growth inhibition [1] 69% | growth inhibition [4] 99%
inactive: inhibition [2] 26% | inhibition [3] -1% | outcome [5] | outcome [6] | outcome [7] | outcome [8]

COc1cc(NC(=O)C(c2ccc(Cl)cc2)C(C)C)cc(OC)c1 (stereo not given)
inactive: inhibition [2] 5% | inhibition [3] -3% | outcome [5] | outcome [6] | outcome [7] | outcome [8]
active: growth inhibition [1] 98% | growth inhibition [4] 99%
